In PubChem BioAssay (NCI) one finds growth inhibition data, which are given here for 21 compounds.

The nature of test [1]: NCI Yeast Anticancer Drug Screen. Data for the rad50 strain (AID 155).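 Also: 0% = growth of vehicle-only cultures of the same strain.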 The following applies: S. cerevisiae rad50 strain growth inhibition; at 50.0 µM; active compounds read high. The method in brief:
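Yeast carrying a defined DNA repair defect were exposed to test compounds, and growth was compared with vehicle-treated controls to give percent inhibition.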

Test [2] is described as follows: NCI Yeast Anticancer Drug Screen. Data for the mec2-1 strain (AID 157). The following applies: S. cerevisiae mec2-1 strain, at 50.0 µM, active compounds read high. The method in brief: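 mec2-1 yeast strain, carrying an alteration in DNA damage repair or cell cycle control, was exposed to compounds; growth inhibition was measured relative to vehicle-treated controls.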

Test [3] can be described thus: NCI Yeast Anticancer Drug Screen. Data for the sgs1 mgt1 strain (AID 161).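 Also: 0% = growth of cultures given vehicle only.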 The following applies: S. cerevisiae sgs1 mgt1 strain, at 50.0 µM, active compounds read high. In a few lines: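 Percent growth inhibition was derived by comparing compound-exposed mutant yeast with vehicle-exposed cultures. The strain carries alterations in DNA damage repair.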
Test [4] in a line: NCI Yeast Anticancer Drug Screen. Data for the cln2 rad14 strain (AID 165).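 Also: 0% = growth equal to vehicle treated cultures.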 As to conditions: S. cerevisiae cln2 rad14 strain, at 50.0 µM, active compounds read high. In a few lines:
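Yeast carrying cln2 and rad14 alterations (cell cycle control and DNA damage repair) were exposed to compounds. Growth inhibition was measured against vehicle-treated controls.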

Test [5] is described as follows: NCI Yeast Anticancer Drug Screen. Data for the bub3 strain (AID 167). The following applies: S. cerevisiae bub3 mutant strain, at 50.0 µM, active compounds read high. The method in brief:
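Compounds were applied to a genetically altered yeast strain carrying a cell-cycle control defect. Growth inhibition was scored against vehicle-treated controls.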

A short description of test [6]: NCI Yeast Anticancer Drug Screen. Data for the mlh1 rad18 strain (AID 175). The following applies: S. cerevisiae mlh1 rad18 strain growth inhibition; at 50.0 µM; active compounds read high. In a few lines: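 Growth inhibition of the yeast strain was measured after compound exposure and expressed relative to vehicle-treated controls. The strain carries defined defects in DNA damage repair.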

Compounds without any hit were thinned out: in the full panel of roughly 79,000, 15% have a hit. A number with no mark means an inactive call. The source made the active and inactive calls. Rule as the data show it: active = growth inhibition above about 70%; inactive = the rest.

For the compound `CCCCCCCC(N)C(=O)O` (stereo unspecified), the growth inhibition was 0% in test [1]; -2.55% in test [2]; 2.25% in test [3]; -26.2% in test [4]; -10.1% in test [5]; -12.9% in test [6].
Take `Cc1c(CCNC(=O)C(F)(F)F)ccc2c1[nH]c1ccccc12`: the growth inhibition in test [1] was -3.3%; in test [2] it was 3.05%; in test [3], 11.8%; in test [4], -41.4%; in test [5], -2.4%; in test [6], -5.95%.
Consider `CCOP(=O)(OCC)C(Cc1ccc(OC)c(OC)c1)N=C(c1ccccc1)c1ccccc1` (stereo unspecified), for which the growth inhibition in test [1] is 4.8%; in test [2], -5.7%; in test [3], -12.2%; in test [4] it was -13.3%; in test [5], -7.55%; in test [6], -7.9%.
Consider `CCc1nc2c(c(=O)[nH]1)C(c1ccc(Cl)cc1)C(C)(C)O2` (stereo unspecified), for which the growth inhibition in test [1] was -1.2%; in test [2], -22.6%; in test [3], -17.4%; in test [4], 4.45%; in test [5], 1.1%; in test [6], -7.4%.
For `CCCCCCC1OCCO1`, the growth inhibition is 29.8% in test [1]; 2.8% in test [2]; 16.5% in test [3]; -12.8% in test [4]; -4.8% in test [5]; 15.1% in test [6].
Consider `O=C(NC(=O)c1ccc([N+](=O)[O-])cc1)Nc1ccccc1`, for which the growth inhibition in test [1] was 10.3%; in test [2], -4.35%; in test [3] it was -1.4%; in test [4] it was -25.4%; in test [5] it was -14.8%; in test [6], 5%.
Turning to `Fc1nc(F)nc(-c2c3ccccc3c3n2CCS3)n1`, the growth inhibition in test [1] is 1.65%; in test [2] it was 14.1%; in test [3], 9.1%; in test [4], 15.3%; in test [5], 4.7%; in test [6], 7.2%.
`COc1ccc(/C=C/C(=O)c2ccc(F)cc2)cc1`: the growth inhibition is 8.85% in test [1]; -16.4% in test [2]; -12.4% in test [3]; -35.4% in test [4]; -6.5% in test [5]; 10.2% in test [6].
With `N#CC(C#N)=C(C#N)Nc1ccc(F)cc1`, the growth inhibition in test [1] is 1%; in test [2], -10.4%; in test [3], -16.6%; in test [4], -6.5%; in test [5], -13.4%; in test [6], -0.4%.
Turning to `CCOC(=O)C(=CN1C/C(=C/C(C)=C/c2ccccc2)SC1=S)C(=O)OCC`, the growth inhibition in test [1] is -12.1%; in test [2], 28.9%; in test [3] it was 11.7%; in test [4], -20.9%; in test [5], 17.9%; in test [6], 4.85%.
As to `CCC1(C)N=C(C(N)=O)c2ncn(N=C(C)C)c2N1` (stereo unspecified), the growth inhibition in test [1] was -15.8%; in test [2] it was -30.2%; in test [3], -24.3%; in test [4], 14.2%; in test [5] it was -10.5%; in test [6], -16.6%.
On to `O=[N+]([O-])c1cc(Br)cc2c1nc(NCCO)c1ccccc12`, for which the growth inhibition in test [1] is 90.8% (active); in test [2], 79.5% (active); in test [3] it was 96.8% (active); in test [4], 88.2% (active); in test [5], 86.8% (active); in test [6], 97% (active).
In the case of `CC(=O)Nc1ccc(-c2nnc(SCC(=O)Nc3ccc(C)cc3)o2)cc1`, the growth inhibition in test [1] is -15%; in test [2], -5.5%; in test [3], -5.8%; in test [4], 8.4%; in test [5], -13.7%; in test [6], -38.3%.
Turning to `CC1(C)OS2(OC(C)(C)c3ccccc32)c2ccccc21`, the growth inhibition is -10.2% in test [1]; 6.85% in test [2]; 6.5% in test [3]; 8.75% in test [4]; 6.3% in test [5]; 7.65% in test [6].
As to `CC1(C2(C)CC2(Br)Br)CC1(Br)Br` (stereo unspecified), the growth inhibition is 11.4% in test [1]; -0.65% in test [2]; 11.3% in test [3]; 15.8% in test [4]; -2.5% in test [5]; -0.65% in test [6].
On to `CCOC(=O)C(CO)NC(=O)C[NH-].CCOC(=O)C(CO)NC(=O)C[NH-].[Cl][Pt+2][Cl]` (stereo unspecified), for which the growth inhibition in test [1] is -12.5%; in test [2], -8.55%; in test [3] it was -17.4%; in test [4] it was -34.4%; in test [5] it was -3.5%; in test [6] it was 12.2%.
`CCCN(CCC)C(=O)c1ccc(C(C)C)cc1`: the growth inhibition was 11.2% in test [1]; 7.05% in test [2]; 19.1% in test [3]; -6.8% in test [4]; 9.7% in test [5]; 9.7% in test [6].
As to `O=CNc1ccccc1-c1ccccc1`, the growth inhibition in test [1] is -33.3%; in test [2] it was -15%; in test [3] it was -18%; in test [4] it was -17.1%; in test [5], -0.15%; in test [6], 2.55%.
For the compound `COc1ccc(-c2cc(=O)c3c(OC)cccc3o2)c(OC)c1OC`, the growth inhibition in test [1] was -8.9%; in test [2] it was -12.7%; in test [3], -3.5%; in test [4], 0.95%; in test [5] it was -11.2%; in test [6] it was 9.8%.
As to `CCOC(=O)Oc1ccc(C(=O)NCCC(C)C)cc1OCC`, the growth inhibition was -11.8% in test [1]; -10.3% in test [2]; -8.1% in test [3]; -69.2% in test [4]; 25.8% in test [5]; -6.8% in test [6].
For `O=c1c[n+]([O-])c2ccccc2n1O`, the growth inhibition in test [1] was 10.8%; in test [2], -3.75%; in test [3], 3.75%; in test [4], -27.1%; in test [5], -5.7%; in test [6], 11.8%.
